Measured values published in PubChem BioAssay.

Experiment: binders of probe aHhip on microarray, primary screen, stem cell growth factor project, biochemical, small-molecule microarray, fluorescence 635/667 (AID 1087);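 further: score merges spot fluorescence at 667nm with spot signal to noise ratio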
Details: higher = more signal

Row | SMILES | composite z-score
1 | CO[C@@H]1COC(=O)CC=C[C@@H](C)[C@H](OC)COC(=O)CC=C[C@H]1C | -0.16
2 | O=C1O[C@H](c2ccccc2)[C@H](c2ccccc2)N2[C@H]1[C@@H](C(=O)Nc1nc3ccccc3s1)[C@]1(C(=O)Nc3ccc(C#CC4(O)CCCCCC4)cc31)[C@H]2c1ccc(O)cc1 | 0.0623
3 | O=C1O[C@@H](c2ccccc2)[C@@H](c2ccccc2)N2[C@@H](c3ccccc3OCCO)[C@]3(C(=O)Nc4ccc(C#CC5=CCCCC5)cc43)[C@@H](C(=O)O)[C@H]12 | -0.226
4 | O=C1O[C@@H](c2ccccc2)[C@@H](c2ccccc2)N2[C@@H](c3ccc(O)cc3)[C@]3(C(=O)Nc4ccccc43)[C@@H](C(=O)N3CCN(c4ncccn4)CC3)[C@H]12 | 0.0274
5 | C[N+](C)(C)CCCCNC(=O)[C@@H]1C[C@@H]2C(=O)N3CCC[C@H]3C(=O)N2[C@@H]1c1cccc(OCCO)c1 | 0.171
6 | C=CC[C@@]1(C(=O)N2CCOCC2)N=C(c2ccc(OCCCO)cc2)O[C@@H]1c1ccccc1 | -0.712
7 | CCC#CCN(Cc1ccccc1Br)[C@H](/C=C/c1ccccc1)[C@@H](O)Cc1ccccc1 | -0.271
8 | O=C(NCc1ccccc1)c1ccc(Br)cc1[N+](=O)[O-] | -0.114
9 | CC(C)N1CC=CC23O[C@@H]4/C=C\CCCOC(=O)C4[C@H]2C(=O)N(CCCCCO)[C@@H]3C1=O (stereo partly specified) | 0.0176
10 | O=C1OCC=C[C@H]2OC34C=CCN(Cc5ccccc5)C(=O)[C@H]3N(CCO)C(=O)[C@@H]4[C@@H]12 (stereo partly specified) | -0.236
11 | O=C1O[C@H](c2ccccc2)[C@H](c2ccccc2)N2[C@H]1[C@@H](C(=O)NC[C@H](O)c1ccccc1)[C@]1(C(=O)Nc3ccc(C#CC4=CCCCC4)cc31)[C@H]2c1ccc(OCCO)cc1 | 0.136
